Pf growth 96h: P. falciparum growth inhibition at 96 hour, primary screen for plastid delayed-death inhibitors | P. falciparum luciferase reporter growth, 96 h | actives 6.9% (n = 320,000) | Potency, µM (series often up to 28.7 µM), inactives show at the top dose activity change, negative = inhibition, most hits filed as inhibitors; further: potency means the concentration at half of the fitted maximal effect; on the % scale 0 is the no-effect control and ±100 the full control effect
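Plates of compound plus infected erythrocytes (2% hematocrit, 0.05% parasitemia final) incubate 96 hours, 37 C, 5% CO2. Detection reagent added; reduced luminescence from the parasites' luciferase reporter flags inhibition.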
Pf growth 48h: inhibits P. falciparum growth in the first generation, 48 h | Potency, µM (titrated, usually from 28.7 µM), for the others: at the top dose activity change, negative = inhibition, most hits filed as inhibitors | AID 504832 | P. falciparum luciferase growth in erythrocytes, 48 h | actives 5.9% (n = 310,000); further: potency means the concentration at half of the fitted maximal effect; on the % scale 0 is the no-effect control and ±100 the full control effect
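Compounds are pin-transferred into medium, infected erythrocytes (2% hematocrit, 0.1% parasitemia final) are added, and plates sit one parasite generation at 37 C in 5% CO2. Detection reagent is then added and luminescence measured.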
Shiga toxin inh: blocks Shiga toxin action in Vero cells; Vero cells, Shiga toxin protein synthesis inhibition reporter; inhibition, % at 38.7 µM; actives 9.2% (n = 290,000); in the data active means inhibition mostly above about 28%, no sharp cut-off; inactive means mostly below about 43%; further: 0% is about no effect
Marburg entry inh: Marburg virus entry inhibition; Marburg virus pseudotyped entry inhibition, cell reporter; Potency, µM (series often up to 37.8 µM), for the others: at the top dose activity change, negative = inhibition, hits mostly inhibitors; actives 1.8% (n = 300,000); AID 540276; calls by dose curve; tested in HEK293 cells; further: potency means the concentration at half of the fitted maximal effect; on the % scale 0 is the no-effect control and ±100 the full control effect
CHX counter-1: affects cycloheximide protein synthesis inhibition readout, counter-screen | cell reporter, cycloheximide protein synthesis inhibition counterscreen | max response, % | actives 12% (n = 300,000) | AID 2314; in the data active means max response mostly above about 13%, no sharp cut-off; inactive means mostly below about 14%; further: read at 38.3 µM for the half of the compounds with a filed dose; 0% is about no effect
Lassa entry inh: inhibitors of Lassa virus binding or cell entry; Lassa virus pseudotype entry inhibition, cell reporter; Potency, µM (top dose mostly 37.9 µM), for inactives: at the highest dose activity change, negative = inhibition, hits mostly inhibitors; actives 1.2% (n = 300,000); calls by dose curve; tested in HEK293 cells; further: potency means the concentration at half of the fitted maximal effect; on the % scale 0 is the no-effect control and ±100 the full control effect; nearly all actives have a fitted effect of over 50% in size
CHX counter-2: affects protein synthesis reporter in cycloheximide counter-screen | shares compounds with Shiga toxin inh | Cycloheximide counterscreen, protein synthesis reporter, Shiga toxin assay | Potency, µM (top dose mostly 38.3 µM), without a hit: at the highest dose activity (activation), usual class: activators | actives 3% (n = 510) | AID 2318; calls by dose curve; further: potency means the concentration at half of the fitted maximal effect; 0% is about no effect
* hit, by the source's call; ? = inconclusive; . = not tested or not shown; + = active, no number; [ ] = remark or other dose. Compounds with a hit are over-represented: about 19% of the library has one in this group of screens. Unless noted, the call rests on the fitted dose curve; in most records, active means well fitted inhibition curve with a large enough effect; inconclusive means small, poorly fitted or top-dose-only effect, or another doubt; inactive means no such curve, though single readings can be large or run the other way.

SMILES	Pf growth 96h	Pf growth 48h	Shiga toxin inh	Marburg entry inh	CHX counter-1	Lassa entry inh	CHX counter-2
Cc1cccc(NC(=O)C2CCCC2)c1	-13%	2%	36*	12%	-3	2%	3%
COc1ccccc1-n1cnnc1SCC(=O)Nc1ccccc1	48%	24%	62*	?	1	19%[46.1 µM]	6%
Cc1nn(-c2ccc(Cl)cc2)c(N)c1C(O)(CSc1nccn1C)C(F)(F)F (stereo unspecified)	3%	?	69*	2%	13	28%	0%
COCCCNC(=O)CSC1=Nc2ccccc2C2=NC(CCC(=O)NCc3ccc(OC)cc3)C(=O)N12 (stereo unspecified)	.	.	.	.	.	-5%[46.1 µM]	.
CC12CC3CC(C1)CC(C(=O)NNC(=O)c1ccncc1)(C3)C2	.	.	.	16%[46.1 µM]	.	?	.
Cc1cc(C)c2nc(-c3ccccn3)cc(C(=O)NCc3ccco3)c2c1	1%	-2%	10*	?	17	-13%	?
Cc1cc(C)n(/N=C/c2c[nH]c3ccccc23)c(=O)c1	18%	38%	-11	?	-2	8%	.
Nn1c(SCC(=O)Nc2c(F)cc(F)cc2Br)nnc1C1CCCCC1	19%	5%	-8	.	-3	.	.
CCN1C(=O)/C(=C/c2ccc(OC)c(OC)c2)N=C1SCC(=O)NCc1ccco1	13%	20%	26*	-8%	1	0%	3%
CCCCSCCCNC(=O)CCCN1C(=O)c2ccccc2Sc2ncccc21	?	?	32*	?	2	?	5%
CCCC(=O)N1CCCC(C(=O)c2cccc(OC(C)C)c2)C1 (stereo unspecified)	.	.	.	15%[46.1 µM]	.	-28%[46.1 µM]	.
CN(C)c1ccc(/C=C/C#N)cc1	10%	6%	31*	.	9	.	5%
NC(=O)[C@@H]1CCCN1C(=O)c1ccc2nc(Cc3cccc(Cl)c3)oc2c1	10µM*	2%	24*	13%[46.1 µM]	-2	23%[46.1 µM]	0%
c1coc(Cn2nnnc2CN2CCN(C3CCCCC3)CC2)c1	142%	28%	-11	24%	-5	11%	.
COc1cccc(/C=C2/C(=O)NN(c3ccc(F)cc3)C2=O)c1	23%	48%	-1	3%	-3	-1%	.
Cc1cc(NC(=O)c2ccc(Br)o2)ccc1NC(=O)c1ccco1	?	-10%	61*	27%[46.1 µM]	9	20%[46.1 µM]	5%
CN(C=C1C(=O)CC(C)(C)CC1=O)CCN1CCNCC1	58%	8%	-17	7%[46.1 µM]	-2	-5%	.
O=C(CC(c1ccccc1)c1cc(Cl)ccc1O)N1CCCC1 (stereo unspecified)	?	?	57*	-23%[46.1 µM]	5	1%	-2%
Cc1cc(Sc2nnc(N)s2)c2ccccc2n1	-17%	?	-18	.	-5	.	.
O=C(NCCN1CCOCC1)C1CCC(CNS(=O)(=O)c2ccc(Cl)cc2)CC1 (stereo unspecified)	.	0%	-10	4%	-4	18%	.
O=C(O)COc1ccc(/C=N/NC(=O)c2cn(-c3ccccc3)nc2-c2ccccc2)cc1	?	9%	-4	?	-4	-2%[46.1 µM]	.
O=C(COC(=O)Cc1ccc(F)cc1)NC1CCS(=O)(=O)C1 (stereo unspecified)	26%	-7%	.	4%	.	5%	.
Cc1nn(Cc2c(F)c(F)c(F)c(F)c2F)c(C)c1NC(=O)c1c([N+](=O)[O-])c(C)nn1C	-4%	.	-11	-26%	-3	5%	.
CCCCC(=O)Nc1ccc(NC(=O)C2CC2)nc1	2%	14%	41*	1%[46.1 µM]	9	2%	0%
CCCc1cc(=O)oc2cc(C)cc(OCC(=O)NCc3ccccn3)c12	2.6µM*	?	122*	.	12	.	-3%
SMILES	Pf growth 96h	Pf growth 48h	Shiga toxin inh	Marburg entry inh	CHX counter-1	Lassa entry inh	CHX counter-2
CCCC(=O)Nc1cnc(NC(=O)c2cccc(F)c2)cc1C	.	37%	67*	?	4	?	1.6µM*
CC(=O)Nc1ccc2c(c1)CCCC2	43%	26%	20*	.	-3	.	0%
COCCCn1c(SCC(=O)OC2CCCCC2)nnc1-c1cccs1	-32%	-16%	86*	?	-1	6%	-2%
O=C1C(Cl)=C(Nc2ccccc2)C(=O)c2ccccc21	8%	23%	69*	?	9	?	?
Cn1c(=O)c2cc(S(=O)(=O)N3CCOCC3)ccc2n(C)c1=O	.	19%	4	-2%	5	3%	.
Cc1nn(-c2ccc(F)cc2)c(Cl)c1C(=O)NCC1CCCO1 (stereo unspecified)	?	-24%	.	.	.	.	.
O=[N+]([O-])c1ccc(NN=Cc2ccccc2)nc1	.	.	.	-11%	.	-21%[46.1 µM]	.
Cc1occc1C(=O)Nc1cccc([N+](=O)[O-])c1	18%	65%	17	13%	-2	5%	.
CC(CN1CCCCC1)OC(=O)c1ccccc1F (stereo unspecified)	?	25%	-7	.	-1	.	.
O=C(CCn1c(=O)c2cccn2c2cccnc21)N1CCN(c2ccc(Cl)cc2)CC1	.	.	.	.	.	24%[46.1 µM]	.
COc1ccc(N/C=C(\C#N)c2nc3ccccc3n2C)c(OC)c1	-92%	?	81*	-6%	-2	7%	?
CC1CCN(C(=O)C2CCCCN2S(=O)(=O)c2cccc([N+](=O)[O-])c2)CC1 (stereo unspecified)	0%	-18%	-3	.	1	.	.
O=C(c1ccco1)N1CCN(CCCCOc2cccc3ccccc23)CC1	?	?	37*	?	7	9%	0%
COCCOC(=O)c1c(C)oc2ccc(OC(=O)c3ccco3)cc12	15%	26%	+	22%	12	16%	5%
O=C(Cn1cc2c(n1)CCCCC2)Nc1ccccc1Br	?	?	73*	.	11	.	-1%
COc1ccccc1NC(=O)CSc1nnc(-c2ccco2)n1Cc1ccco1	?	-25%	63*	-15%	-4	-1%	3%
CCCCCC(=O)Nc1ccc(NC(=O)c2cc3ccccc3o2)c(OC)c1	.	.	.	.	.	25%[46.1 µM]	.
COc1cc(NC(=O)CN(C)S(=O)(=O)c2ccc(C)cc2)cc(OC)c1	22%	5%	-3	?	0	3%	.
COc1ccc(C2=NN(C(=O)c3ccccc3)C(c3cccc([N+](=O)[O-])c3)C2)cc1 (stereo unspecified)	?	?	-2	.	-3	.	.
O=C1c2ccccc2C(=O)c2c1ccc1c(=O)n(C3CCCCC3)[nH]c21	-22%	?	27*	2%	5	0%	-5%
COc1cc(C2CC(=O)Nc3cc4c(cc32)OCO4)cc(OC)c1O (stereo unspecified)	.	.	.	7%[46.1 µM]	.	-8%[46.1 µM]	.
COc1ccc(C)cc1S(=O)(=O)NCC(c1cccnc1)N1CCc2ccccc2C1 (stereo unspecified)	70%	?	-13	?	1	?	.
Cc1ccc(NC(=S)c2nc3ccccc3s2)cc1	87%	101%	73*	?	20	?	0.71µM*

Screening data from PubChem BioAssay.
